Screening results from PubChem BioAssay.
ELG1 DNA repair: blocks ELG1-dependent DNA repair in HEK293T cells. HEK293T ELG1-luciferase reporter, luminescence, 16 h; DNA damage induced by 5-fluorouridine. Potency, µM (titrated, usually from 46.1 µM), for the others: at the highest dose activity change, negative = inhibition, usual class: inhibitors. AID 504467. actives 2.3% (n = 330,000); note: % is set by controls: 0 for no effect and ±100 for the full control effect; nearly all actives have a fitted effect of over 55% in size
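Quantitative HTS, concentration-response format. 2,000 cells/well co-treated with 5-fluorouridine and compound, 16 hr in 5% CO2 at 37 °C; ONE-Glo luminescence read after 30 min.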
KB-3-1 cytotox: kills parental KB-3-1 adenocarcinoma cells; KB-3-1 viability, CellTiter-Glo ATP luminescence, 72 h; Potency, µM (top dose mostly 46.1 µM), usual class: cytotoxic; actives 1.4% (n = 400,000); note: % is set by controls: 0 for no effect and ±100 for the full control effect; nearly all actives have a fitted effect of over 60% in size
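Parental KB-3-1 adenocarcinoma cells in phenol-red-free DMEM with 10% FBS were pin-treated with compounds at several concentrations, incubated 72 h at 37 °C, and viability read by CellTiter-Glo luminescence; concentration-effect curves were fitted after normalization.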
MCF10A rerep: inducers of DNA re-replication in MCF 10A breast cells; MCF 10A DNA re-replication, Hoechst nuclear intensity, 48 h; Potency, µM (top dose mostly 46.1 µM), without a hit: top-dose activity, positive = re-replication, most hits filed as activators; actives 2.9% (n = 350,000); AID 624296; note: % of control where 0% means no effect; nearly all actives have a fitted effect of over 50% in size
SW480 rereplic: induces DNA re-replication in SW480 colon adenocarcinoma cells | SW480 DNA re-replication, Hoechst DNA content imaging, 48 h | Potency, µM (series often up to 46.1 µM), for inactives: at the top dose re-replication activation, usual class: activators | actives 1.8% (n = 340,000) | AID 624297; note: % of control where 0% means no effect; nearly all actives have a fitted effect of over 55% in size
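Hoechst fluorescence of nuclei (405 nm excitation, 500-530 nm emission) measured by plate-scanning imager after 48 hr compound exposure at 37 C; re-replication scored as increased number of nuclei with elevated intensity.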
KB-V1 MDR tox: kills drug-selected multidrug resistant KB-V1 cells. Potency, µM (highest dose often 46.1 µM), hits mostly cytotoxic. actives 3.4% (n = 400,000). KB-V1 MDR cells viability, CellTiter-Glo, 72 h; note: % is set by controls: 0 for no effect and ±100 for the full control effect; nearly all actives have a fitted effect of over 60% in size
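Luminescent ATP read-out (CellTiter-Glo, 10 min) measures survival of drug-selected KB-V1 MDR cells after 72 h, 37 degrees C compound exposure. Medium: phenol-red-free DMEM, 10% FBS. Values from fitted concentration-response curves.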
An asterisk follows results filed as active; i = inactive; ? = inconclusive; · = no result shown; ! = repeats disagree. Sampled rows, rich in hits. Any-hit rate of the full collection: about 8.1%. Calls come from the whole dose curve; as a rule, active = well fitted curve in the direction sought with a large enough effect; inconclusive = small, poorly fitted or top-dose-only effect, or another doubt; inactive = no such curve, though single readings can be large; an effect the other way counts as inactive or inconclusive. Potency is the fitted concentration of half-maximal effect.

SMILES	ELG1 DNA repair	KB-3-1 cytotox	MCF10A rerep	SW480 rereplic	KB-V1 MDR tox
CC(=O)N/C(=C\c1ccc(F)cc1)C(=O)OCc1ccccc1	2%	i	-12%	-11%	i
CC(SCc1ccccc1)C(=O)Nc1ccc(F)cc1 (configuration not stated)	-7%	i	22%	3%	?
Cc1cccc(N2CCN(C(=O)CCN3C(=S)NC(C)(C)CC3C)CC2)c1C (configuration not stated)	?	i	14%	-6%	4.1µM*
COc1cc(NC(=O)CCCSc2nc(-c3ccco3)cc(C(F)(F)F)n2)cc(OC)c1OC	?	i	?	2%	i
CC1(C(=O)NCc2ccccc2Br)CCN1Cc1ccccc1OC(F)F (configuration not stated)	·	i	·	·	23µM*
Cc1ccc(Sc2ncccc2C(N)=O)cc1	·	i	6%	-7%	i
CCc1ccc(OCc2n[nH]c(=S)n2Cc2ccccc2)cc1	3%	i	-1%	1%	i
Cn1[nH]c2c(c1=O)[C@H](c1ccc(F)cc1)O[C@H](CCc1ccccc1)C2	·	i	·	·	i
COc1ccccc1C1CCN(Cc2ccc(C)cc2)CC1	-2%	i	-9%	-1%	i
O=C1NC2(CCCCC2)C(=O)N1Cc1cccc(C(F)(F)F)c1	9.2µM*	i	0%	-17%	i
O=C(Nc1ccccc1F)c1csc([C@@H]2C[C@H](O)[C@@H](CO)O2)n1	·	i	·	·	i
Cc1snc(SCC(=O)c2ccc(Cl)cc2)c1C#N	?	i	24%	11%	21µM*
Nc1ccc(-c2cc3ccccc3oc2=O)cc1	15%	i	6%	0%	i
O=C1/C(=C/c2ccccc2F)SC(=S)N1CCC(=O)N1CCCCC1CCO (configuration not stated)	-8%	?	23µM*	?	i
Cc1ccc(C(O)(c2ccccc2)c2ccccc2C(C)N(C)C)c(C)c1 (configuration not stated)	-9%	i	-1%	-3%	18µM*
O=C(/C(=N/N=C/c1ccc(O)c(O)c1O)c1ccccc1)c1ccccc1	-18%	?	?	?	?
CCOc1cc(NC(=S)NCC2CCCO2)c(OCC)cc1NC(=O)c1ccc(OC)cc1 (configuration not stated)	13µM*	i	-3%	-7%	i
Cc1ccnc(Sc2ccc([N+](=O)[O-])cc2[N+](=O)[O-])n1	?	?	?	12µM*	?
CCN=c1scc(-c2cccs2)n1/N=C/c1cc(OC)ccc1O	?	18µM*	5.8µM*	?	?
Cc1ccc(-c2nc(NC(=O)CSc3nnc4scc(-c5ccccc5)n34)ns2)cc1	12µM*	i	-1%	-1%	i
Cc1nn(C)c(C)c1NC(=O)COc1ccc(Cl)cc1Br	3%	·	16µM*	-3%	·
Cc1ccc(C)c(OCC(=O)NCCNC(=O)COc2cc(C)ccc2C)c1	-21%	i	19%	-3%	18µM*
Cc1ccc(NC(=O)C[n+]2cc(-c3ccc(C)cc3)n3c2CCC3)cc1	0%	i	0%	-44%	i
COc1ccc(OC)c(CNC(=O)c2ccc(N3Cc4ccccc4Oc4ncccc43)s2)c1	·	i	·	·	i
COc1ccc(C(C)=O)cc1CC(=O)NC1CCCCCC1	2%	i	-8%	-8%	i
SMILES	ELG1 DNA repair	KB-3-1 cytotox	MCF10A rerep	SW480 rereplic	KB-V1 MDR tox
COc1ccc(CNC(=O)c2c(C)oc3c2C(=O)c2ccccc2C3=O)cc1	-6%	?	4.6µM*	21µM*	i
O=C(Nc1nc2ccccc2n1CCN1CCOCC1)c1cn(-c2ccccc2)nc1-c1ccccc1	18µM*	?	?	?	?
Cc1nc(N2CCC(C)CC2)c2c(C)c(C(=O)Nc3ccc(C(F)(F)F)cc3)sc2n1	-10%	i	?	10%	?
Clc1cccc(-n2ncc3c(NCCCN4CCOCC4)ncnc32)c1	·	i	·	·	i
COc1ccccc1CNS(=O)(=O)c1ccc(-n2cccn2)cc1	7%	i	0%	10%	i
CN(C)c1cccc2c(S(=O)(=O)NC(=O)[C@H]3O[C@@H](n4cnc5c(N)ncnc54)[C@H](O)[C@@H]3O)cccc12	·	i	·	·	i
COc1ccccc1CNC(=O)c1oc2ccc(S(=O)(=O)N3CCCC3)cc2c1C	?	i	22%	0%	i
O=C(N/N=C/c1ccc([N+](=O)[O-])o1)c1cn2ccc3ccccc3c2n1	-12%	i	?	21µM*	i
COc1ccc(-c2nc(N)nc(C)c2-c2ccc(Cl)cc2)c(O)c1	-22%	i	7%	15%	?
O=C1C2C(C(=O)N1/N=C/c1ccc([N+](=O)[O-])o1)C1C=CC2C12CC2 (configuration not stated)	-6%	i	16µM*	?	i
CC(C)(C)C(=O)NNc1nc(-c2ccccc2)c2cc(Br)ccc2n1	1%	i	5%	0%	?
C#CCn1c(C2CC(=O)N(c3ccc(OC)cc3)C2)nc2ccccc21 (configuration not stated)	·	i	·	·	i
COC(C(=O)NC1CCCCCCC1)c1ccccc1 (configuration not stated)	1%	i	0%	-72%	18µM*
COc1ccc(CNC(=O)C(=O)NCC(c2ccco2)S(=O)(=O)c2ccc(Cl)cc2)cc1 (configuration not stated)	·	i	·	·	i
N#Cc1ccc(NS(=O)(=O)c2ccc(-c3cnc(C4CC4)o3)cc2)cc1	·	i	·	·	i
COc1ccc(NC(=O)c2ccccc2[N+](=O)[O-])cc1	?	i	3%	-1%	i
